# According to PubChem BioAssay (NCATS):
# “And” between values parts separate entries of the source, which are not always exact repeats. Equal values may be shown once. Records with an inconclusive call do not appear. A call without a number means that no potency is given here. Unmarked numbers belong to inactive results. The source made the active and inactive calls. Unless noted, the call rests on the fitted dose curve; in most records, active means well fitted curve in the direction sought with a large enough effect; inconclusive means small, poorly fitted or top-dose-only effect, or another doubt; inactive means no such curve, though single readings can be large; an effect the other way counts as inactive or inconclusive. Peptide text beside a SMILES is read from it.
# Tests used:
# [1] = qHTS assay for small molecule activators of the p53 signaling pathway (AID 651743; active means well fitted activation curve with a large enough effect in the signal ratio, not every such curve was filed as active; the % refers to the signal ratio; further: potency means the concentration at half of the fitted maximal effect); conditions: HCT-116 p53RE-bla, beta-lactamase FRET ratio, 16 h; activation: stronger effect = higher value
# Outline: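 Read-out is fluorescence intensity from the LiveBLAzer B/G FRET substrate, added for 2 hours at room temperature after HCT-116 p53RE-bla cells had been incubated with compounds for 16 hours at 37 C.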
# [2] = qHTS assay for small molecule activators of the nuclear factor-kappa B (NF-kB) signaling pathway (AID 651749; active means well fitted activation curve with a large enough effect in the signal ratio; the % refers to the signal ratio); conditions: NF-kB-bla ME-180 cells, beta-lactamase FRET ratio, 16 h; stronger effect = higher value
# Outline: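 Readout: beta-lactamase reporter driven by an NF-kB response element, detected fluorescently as loss of FRET. Cells were the ME-180 line, treated 16 hr at 37C with pin-transferred compound.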
# [3] = molecular target: Tumor necrosis factor (Homo sapiens) (UniProt P01375); assay: qHTS assay to identify small molecules that stimulate Tumor Necrosis Factor-alpha (TNF-alpha) secretion (AID 651757; active means well fitted curve in the direction sought with a large enough effect in the signal ratio; the % refers to the signal ratio); conditions: Human cells, HTRF 665/615 ratio; series mostly up to 92.2 µM
# Outline: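 Read-out is HTRF, a TR-FRET sandwich of cryptate- and XL665-labeled anti-TNF-alpha antibodies detecting cytokine secreted by THP-1 cells. Cells had been incubated with test compounds at 37 C for 17 hrs beforehand.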
# [4] = qHTS assay for environmental chemicals that activate the Aryl hydrocarbon Receptor (AhR) signaling pathway (AID 651777); conditions: 1A2-DRE human hepatoma cells, luciferase, 24 h; activation: stronger effect = higher value; further: nearly all actives have a fitted effect of over 15% in size; further: potency means the concentration at half of the fitted maximal effect
# Outline: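 Following a 24 hr incubation with test chemicals at 37 C and 5% CO2, 1A2-DRE human hepatoma cells received One-Glo reagent; after 30 min at room temperature, luciferase output reflected CYP1A2 induction via AhR.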
# [5] = Cell Proliferation Assay against the TMD8 Cell Line (Caspase readout at 16 hrs) (AID 651712); conditions: TMD8 lymphoma cells, caspase activation luminescence; series mostly up to 46.1 µM
# Outline: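 Apoptotic response of TMD8 cells was judged from caspase 3/7 activation following a 16 hour compound incubation at 37 °C. Luminescent signal was converted to percent activity, with DMSO set as 0% and 9.2 uM final bortezomib as 100%.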
# [6] = Cell Proliferation Assay against the TMD8 Cell Line (Caspase readout at 8 hrs) (AID 651713); conditions: TMD8 lymphoma cells, caspase activation luminescence; series mostly up to 46.1 µM; further: potency means the concentration at half of the fitted maximal effect
# Outline: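 Seed log-phase TMD8 cells, add compound by pin tool, incubate 8 h at 37C under 5% CO2, equilibrate to room temperature, add Caspase-Glo, wait 15 min, read luminescence; percent activity uses DMSO and 9.2 uM bortezomib controls.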
# [7] = qHTS assay for small molecule agonists of the antioxidant response element (ARE) signaling pathway (AID 651741; active means well fitted activation curve with a large enough effect in the signal ratio; the % refers to the signal ratio; further: potency means the concentration at half of the fitted maximal effect); conditions: HepG2 ARE-bla reporter, beta-lactamase FRET ratio, 16 h; series mostly up to 96 µM
# Outline: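 Quantitative HTS in HepG2 cells stably expressing an ARE-beta-lactamase reporter; 16 h compound exposure at 37 C, followed by 2 h room-temperature incubation with LiveBLAzer B/G FRET substrate and fluorescence measurement.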
# [8] = qHTS assay for small molecule disruptors of the mitochondrial membrane potential - 1 hr assay (AID 651754; calls by dose curve; further: nearly all actives have a fitted effect of over 35% in size); conditions: series mostly up to 92.2 µM
# Outline: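 HepG2, 2,000 cells/well, overnight attachment; cpd or DMSO 1 hr, 37C/5% CO2; Mito-MPS dye 30 min, 37C; fluorescence monomer (490/535) and aggregate (540/590).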
# [9] = qHTS assay for small molecule disruptors of the mitochondrial membrane potential - 5 hr assay (AID 651755; calls by dose curve; further: nearly all actives have a fitted effect of over 40% in size); conditions: JC-1-type ratio dye; series mostly up to 92.2 µM
# Outline: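 HepG2, 2,000 cells/well, overnight attach; cpd or DMSO 5 hr, 37C/5% CO2; Mito-MPS 30 min 37C; fluor 490/535 + 540/590 nm.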
# [10] = qHTS assay to identify small molecules that stimulate interleukin-8 (IL-8) secretion (AID 651758; active means well fitted activation curve with a large enough effect in the signal ratio; the % refers to the signal ratio); conditions: HTRF ratio (665/615); series mostly up to 92.2 µM
# Outline: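 Secreted IL-8 measured by TR-FRET sandwich (cryptate and XL665 antibodies) from THP-1 cells exposed to compound overnight (16 hrs, 37 C).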
# Chain of Tumor necrosis factor (Homo sapiens) (P01375 whole entry, looked up): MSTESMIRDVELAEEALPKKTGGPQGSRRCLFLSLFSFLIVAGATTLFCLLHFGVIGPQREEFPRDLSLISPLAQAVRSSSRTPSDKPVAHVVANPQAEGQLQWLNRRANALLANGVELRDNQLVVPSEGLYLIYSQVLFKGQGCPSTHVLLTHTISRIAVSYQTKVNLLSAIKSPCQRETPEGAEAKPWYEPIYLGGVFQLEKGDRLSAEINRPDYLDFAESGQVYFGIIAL
compound,measurement,setting,value
CCCCC(CC)COC(=O)C(C#N)=C(c1ccccc1)c1ccccc1 (configuration not stated),activation,[1],-3.23%
same,activation,[2],0.0169%
same,Potency,[3],inactive
same,activation,[4],0.749%
CCOC(=O)C(C)Oc1cccc2c(=O)n(CC(=O)Nc3ccc4c(c3)OCCO4)ccc12 (configuration not stated),Potency,[5],inactive
same,Potency,[6],inactive
COc1c2occc2cc2ccc(=O)oc12,Potency,[7],inactive
same,activation,[1],-0.24% and -0.96%
same,Potency,[8],inactive
same,Potency,[9],inactive
same,Potency,[3],inactive
COc1cc(Nc2c(C#N)cnc3cc(OCCCN4CCN(C)CC4)c(OC)cc23)c(Cl)cc1Cl,Potency,[5],inactive
CNC[C@H](O)c1ccc(O)c(O)c1,Potency,[7],48.6 µM (active)
same,activation,[1],1.2%
same,activation,[4],-0.576%
c1ccc2[nH]c(-c3cscn3)nc2c1,Potency,[7],inactive
same,activation,[2],-1.73% and -1.48%
same,Potency,[3],inactive
NS(=O)(=O)c1cc(C(=O)O)c(NCc2ccco2)cc1Cl,Potency,[7],inactive
same,activation,[2],-1.24% and -2.58%
same,Potency,[8],inactive
same,Potency,[9],inactive
same,Potency,[3],inactive
Nc1ccc(S(N)(=O)=O)cc1,Potency,[7],inactive
same,activation,[1],-2.72%
same,Potency,[8],inactive
same,Potency,[9],inactive
same,Potency,[3],inactive
same,activation,[4],-0.82%
Nc1cccc2c1CN(C1CCC(=O)NC1=O)C2=O (configuration not stated),Potency,[5],inactive
same,Potency,[6],inactive
Cc1ccc(C)c(OCCCC(C)(C)C(=O)O)c1,Potency,[7],inactive
same,activation,[2],-1.25% and -0.0385%
same,Potency,[8],inactive
same,Potency,[9],inactive
same,Potency,[3],inactive
same,activation,[4],-0.112% and 1.21%
N[C@@H](Cc1cc(I)c(Oc2cc(I)c(O)c(I)c2)c(I)c1)C(=O)O,Potency,[7],54.5 µM (active)
same,activation,[2],8.63%
same,Potency,[4],44.7 µM (active)
COC(=O)[C@H](Cc1ccccc1)NC(=O)[C@@H](N)CC(=O)O (H-Asp-Phe-OMe),Potency,[7],inactive
same,activation,[1],0.335% and -1.33%
same,activation,[2],-1.39% and -0.748%
same,Potency,[3],inactive
same,outcome,[10],inactive
same,activation,[4],-1.45% and -0.834%
CCCc1cc(=O)[nH]c(=S)[nH]1,Potency,[7],inactive
same,activation,[1],0.119% and 0.547%
same,Potency,[3],inactive
same,activation,[4],0.594% and 1.79%
Nc1nc(Cl)nc2c1ncn2[C@H]1C[C@H](O)[C@@H](CO)O1,Potency,[5],inactive
same,Potency,[1],0.501 µM (active)
same,activation,[2],0.321%
same,activation,[4],1.52%
Cc1cc(O)c2c(c1)C(=O)c1cc(O)cc(O)c1C2=O,activation,[2],0.85% and -1.63%
same,Potency,[4],44.7 µM (active)
CCN(CC)CCOc1ccc(Nc2ncc3cc(-c4c(Cl)cccc4Cl)c(=O)n(C)c3n2)cc1,Potency,[6],26.4 µM (active)
CS(=O)(=O)OCCCCOS(C)(=O)=O,activation,[1],1.64% and 0.944% and -3.49%
same,Potency,[8],inactive
same,Potency,[9],inactive
same,Potency,[3],inactive
same,outcome,[10],inactive
same,activation,[4],2.49% and 0.0953% and 0.509%
CC1(C)NC(=O)N(c2ccc([N+](=O)[O-])c(C(F)(F)F)c2)C1=O,Potency,[7],54.5 µM (active)
same,activation,[1],15.1%
same,activation,[4],1.77%
Cc1ccc(Nc2nccc(N(C)c3ccc4c(C)n(C)nc4c3)n2)cc1S(N)(=O)=O,Potency,[6],inactive
